Assay outcomes as filed in PubChem BioAssay.
Sampled rows, rich in hits. Any-hit rate of the full collection: about 6%.
D1 agonist: human D1 receptor agonism; 360,000 compounds, 1% hits; activation, % at 2 µM; P21728; HEK293 T-REx D1 cells, calcium flux, agonist mode; in the data active = activation above about 30%; note: 0% is about no effect
Target sequence (P21728 whole entry, looked up): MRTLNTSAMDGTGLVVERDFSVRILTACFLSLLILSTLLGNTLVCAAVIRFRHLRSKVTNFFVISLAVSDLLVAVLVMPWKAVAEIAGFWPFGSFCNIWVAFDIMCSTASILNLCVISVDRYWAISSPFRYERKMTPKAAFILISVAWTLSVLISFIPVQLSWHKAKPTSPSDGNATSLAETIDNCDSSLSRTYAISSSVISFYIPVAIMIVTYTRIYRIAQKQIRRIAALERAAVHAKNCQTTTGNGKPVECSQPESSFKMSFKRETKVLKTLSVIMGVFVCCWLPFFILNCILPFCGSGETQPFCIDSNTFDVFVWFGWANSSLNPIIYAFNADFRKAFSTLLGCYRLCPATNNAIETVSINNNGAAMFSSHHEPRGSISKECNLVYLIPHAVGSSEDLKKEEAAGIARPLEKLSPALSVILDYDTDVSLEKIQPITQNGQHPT
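Inducible HEK293 T-REx D1 cells, force-coupled to calcium signalling, were plated at 4000 cells/well with tetracycline and held overnight at 30 C. After no-wash calcium dye loading, compound-evoked calcium rise over 180 s flagged agonists.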
DRD3 agonist: activates the human D3 dopamine receptor; D3R DiscoveRx beta-arrestin cells, luminescence, 90 min; 410,000 compounds, 0.58% hits; AID 652048; max activation, %; P35462; in the data active = max activation above about 30%; note: 0% is about no effect
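Agonist-mode cell screen: cells plated at 1500/well and incubated overnight at 37 °C, then exposed to library compounds for 90 min at 37 °C. Detection reagent was added for 30–60 min at room temperature, and luminescence was read.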
D1 potentiator: human D1 dopamine receptor positive modulation. HEK293 TREx D1 cells, calcium flux, dopamine EC20 potentiation. 360,000 compounds, 0.036% hits. potentiation, % at 10 µM; in the data active = potentiation above about 30%; note: 0% is about no effect
D1 antagonist: human D1 dopamine receptor antagonism; P21728; HEK293 TREx D1 cells, calcium flux, dopamine EC80; stronger effect = lower value; activity change, negative = inhibition, % at 10 µM; 360,000 compounds, 3.2% hits; AID 504652; in the data active = activity change below about -30%; note: % is set by controls: 0 for no effect and ±100 for the full control effect
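Antagonism measured as reduced calcium response to an EC80 dopamine addition following 180 s compound pre-read; cells were inducible HEK293 Trex D1 plated overnight at 30 C, read kinetically at 1 cycle/sec.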
D3 antag: D3 dopamine receptor (human) antagonism; P35462; D3R cells, DiscoveRx beta-arrestin luminescence, antagonist mode; stronger effect = lower value; max response, negative = inhibition, %; 360,000 compounds, 2.5% hits; AID 652054; in the data active = max response below about -50%; inconclusive = no clear call, values can overlap the other calls; note: % is set by controls: 0 for no effect and ±100 for the full control effect
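Cells plated overnight at 1500 cells/well, then exposed to library compounds with dopamine controls for 90 minutes at 37 degrees C. DiscoveRx reagent added for 30–60 minutes at room temperature; luminescence read, quantitative HTS format.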
Numbers without * were called inactive; u = inconclusive; x = not tested or not shown; ! = a repeat was not active.

SMILES	D1 agonist	DRD3 agonist	D1 potentiator	D1 antagonist	D3 antag
O=C(NNC1=NCCC1)c1cccc(Br)c1	4	-2	1	10	-58*
CCOc1ccc(OCC)c(NS(=O)(=O)c2c(C)[nH]c(=O)[nH]c2=O)c1	4	-7	1	-2	x
COc1ccc(-c2csc(C(C)(O)c3cccc(OC)c3)n2)cc1 (centres undefined)	x	6	x	x	16
CCOC(=O)c1ccc(Cl)c(NC(=O)c2ccc(-c3ccccc3)cc2)c1	3	13	-6	-15	9
CC(NS(=O)(=O)c1ccc2c(c1)OCCO2)c1ccccc1 (centres undefined)	5	7	6	-2	12
Cn1c2ccccc2c2cnn(CC(=O)Nc3ccccc3C(F)(F)F)c(=O)c21	0	4	1	12	x
Cc1ccc(-c2csc3nc4cc(C(N)=O)ccc4c(=O)n23)cc1	2	1	-7	-7	-61*
CSc1cccc(NC(=O)N2CCN(C)CC2)c1	2	0	-1	-2	10
CCOC(=O)CSc1nnc(C)c(=O)[nH]1	2	-10	-6	-11	2
CCN1C[C@@H]2[C@@H]3C(=O)N(Cc4ccccc4)C(=O)[C@@H]3[C@](C)(C1=O)N2C(=O)c1ccccc1	x	43*	x	x	0
Cc1c(-c2nsc(NC(=O)c3cccs3)n2)nnn1-c1ccc(Cl)cc1	13	-10	-2	-21	x
CC(NC(=O)c1cc(-c2cccnc2)nc2ccc(Br)cc12)C1CCCO1 (centres undefined)	0	-7	2	-34*	-3
CCOC(=O)C1=NN(C(=O)c2ccc(C)cc2)C(O)(c2ccc(Cl)cc2)C1 (centres undefined)	158*	-9	3	-28	-57*
Cc1nc2scc(-c3ccccc3)c2c(=O)n1N=C1C=CC(=O)C=C1	3	-18	-5	-10	-83*
C=C1C(=C/C=C2\CCC[C@]3(C)[C@@H]([C@H](C)/C=C/[C@H](C)C(C)C)CC[C@@H]23)C[C@@H](O)C[C@@H]1O	x	-6	x	x	x
CCOc1ccc(NC(=O)N2CCC(c3ccc(C)cc3)C2)cc1 (centres undefined)	1	8	-6	-31*!	-10
Cc1cccc(CS(=O)(=O)Cc2ccc(C(=O)NCc3cccs3)o2)c1	4	32*	-8	-6	6
Cc1ccc(N2CCN(Cc3nnc(-c4ccccc4F)o3)CC2)c(C)c1	11	-15	-3	-50*	x
CC(C)[C@H](Nc1ccc(C(F)(F)F)cc1[N+](=O)[O-])C(=O)O	0	-2	1	7	-14
Cc1cccc(NC(=O)c2cn(-c3ccccc3)nc2-c2ccccc2)c1C	3	-10	0	-9	x
CCOC(=O)Cc1cc(=O)[nH]c(/N=C(\N)Nc2ccc(C)cc2C)n1	4	3	-31	-38*	25
Cc1cccc2c1N(Cc1ccccc1OCCC(C)C)C(=O)C2=O	5	1	-2	0	x
CCS(=O)(=O)c1c(Nc2cc(C)ccc2C)sc(C(=O)c2ccccc2)c1N	41*	-2	5	38	x
Cc1ccc(C(=O)NC2CCCCCC2)cc1N1CCCC1=O	3	4	-6	-4	20
Cc1cn([C@H]2C[C@H](O)[C@@H](CNCc3ccccc3)O2)c(=O)[nH]c1=O	x	4	x	x	-4
SMILES	D1 agonist	DRD3 agonist	D1 potentiator	D1 antagonist	D3 antag
CC(=O)N1c2ccc(S(=O)(=O)N3CCCCCC3)cc2CC1C(=O)NC(C)C (centres undefined)	-1	-8	0	1	x
Cn1ccnc1SCC(=O)Nc1cccc(C(F)(F)F)c1	2	-13	0	-19	-10
CCOC(=O)c1cc(-c2ccc(C)cc2)n(CCC(=O)NCCN(C)C)c1C	63*	-21	-7	-8	-6
CCOC(=O)c1nn(C)c(C)c1Cl	6	-30	-7	-44*	-71*
CCN(CC)c1cc(C)c2cc(NC(=O)c3ccc(Br)o3)ccc2n1	0	-3	-3	-55*	15
Cc1ccc(NC(=O)Nc2cccs2)c(C)c1	11	1	1	-41*	x
CO[C@H]1C=CO[C@@]2(C)Oc3c(C)c(O)c4c(O)c(c(/C=N/N5CCN(C6CCCC6)CC5)c(O)c4c3C2=O)NC(=O)/C(C)=C\C=C[C@H](C)[C@H](O)[C@@H](C)[C@@H](O)[C@@H](C)[C@H](OC(C)=O)[C@@H]1C	x	-5	x	x	x
O=C(Cc1ccccc1)Nc1ccc(NC(=O)c2cccs2)cc1	1	-2	-4	-30*	-6
CCN(C(=O)Cn1ncc2c(=O)oc3ccccc3c21)c1ccccc1F	-2	-9	6	-14	x
CCOC(=O)c1ccc(/C=C2/C=C(c3ccccc3)N(c3ccc(Cl)c(C(=O)O)c3)C2=O)cc1	103*	3	-1	4	u
Cc1ccc2[nH]c(=O)c3cc(C(=O)NC(C)C)sc3c2c1	7	1	-2	4	6
CCCCCCCCCCCCCCCC(=O)OC[C@@H](NC(=O)C(Cl)Cl)[C@H](O)c1ccc([N+](=O)[O-])cc1	x	-3	x	x	x
CC(C)C[C@H](NC(=O)CNC(=O)[C@H](Cc1ccc(O)cc1)NC(=O)[C@H](CO)NC(=O)[C@H](Cc1c[nH]c2ccccc12)NC(=O)[C@H](Cc1cnc[nH]1)NC(=O)[C@@H]1CCC(=O)N1)C(=O)N[C@@H](CCCN=C(N)N)C(=O)N1CCC[C@H]1C(=O)NCC(N)=O (stereo in doubt)	x	9	x	x	x
N#Cc1c(-c2ccc(C(F)(F)F)cc2)cc(-c2ccccc2)[nH]c1=S	1	6	-6	-31*	-9
CNc1nc(-c2ccc(OC)cc2)c(-c2ccc(OC)cc2)s1	3	49*	-8	-14	-7
Fc1ccc(CCNC(=S)Nc2ccc(F)c(Cl)c2)cc1	13	7	-2	-32*	-22
CCn1nc(C)cc1C(=O)N1CCCC(C(=O)c2ccc(Oc3ccccc3)cc2)C1 (centres undefined)	5	1	-1	-35*	14
O=C1/C(=C/c2ccccc2[N+](=O)[O-])COc2ccccc21	-1	-12	-4	x	-71*
Cc1ccc(OCCN2CCN(C)CC2)c([N+](=O)[O-])c1	4	7	0	-38*	-53*
C(#Cc1ccc(C#CCN2CCCC2)cc1)CN1CCCC1	8	-10	-4	-32*	12
CCN(CC)S(=O)(=O)c1ccc(NCCCn2ccnc2)c([N+](=O)[O-])c1	0	4	2	-7	5
CC(C)(C)NCC(O)COc1ccccc1C1CCCC1 (centres undefined)	31*	-24	-4	-16	u
COc1ccc(CCNC(=O)c2ccccc2NC(=O)CN2CCN(c3ccccc3O)CC2)cc1	-1	26	-5	4	13
COc1ccccc1C(NC(=O)C1CCN(CCOc2ccccc2)CC1)c1ccccn1 (centres undefined)	x	-7	x	x	-55*
CN(C)c1ccc(CN(CC2CCCO2)C(=O)COc2ccc(Cl)cc2)cc1 (centres undefined)	3	10	-2	-12	x
CCOC(=O)N1CCc2c(sc3nc(SC(C)C)n(N)c(=O)c23)C1	8	31*	4	11	0
